Results on five molecules are retold here after PubChem BioAssay (NCATS).

The structures appear in SMILES notation. Records with an inconclusive call do not appear. The source made the active and inactive calls. Unless noted, the call rests on the fitted dose curve; in most records, active means well fitted curve in the direction sought with a large enough effect; inconclusive means small, poorly fitted or top-dose-only effect, or another doubt; inactive means no such curve, though single readings can be large; an effect the other way counts as inactive or inconclusive. Some results are limits rather than exact numbers.

The nature of experiment [1]: AP1 Signaling Pathway (AID 357; active means well fitted curve in either direction with a large enough effect, not every such curve was filed as active; further: on the % scale 0 is the no-effect control and ±100 the full control effect). In short, it runs like this:
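AP-1-bla ME-180 cells with beta-lactamase reporter under AP-1 response element, stimulated with EC50 EGF; compounds titrated, 5 hours at 37 degrees Celsius. CCF4 read at 460/530 nm ratio; positive and negative modulators judged by AC50.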

Experiment [2] has as its target Cytochrome P450 1A2 (Homo sapiens) (UniProt P05177). The experiment is described as follows: p450-cyp1a2 (AID 410; calls by dose curve). In short, it runs like this: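 Human CYP1A2 (20nM) demethylated Luciferin-ME at its Km (100uM) in 100mM KPO4. After 10 min compound preincubation, NADPH regeneration ran the reaction 60 min at room temperature. Luciferin was read by luminescence, normalized to 57 uM furafylline.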

Experiment [3] is described as follows: NFAT Signaling Pathway (AID 444; active means well fitted curve in either direction with a large enough effect, not every such curve was filed as active;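 further: carbachol stimulus at about its EC50 of 1 µM final; on the % scale 0 is the no-effect control and ±100 the full control effect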). The settings on record: Jurkat NFAT-bla M1, carbachol, beta-lactamase ratio, 5 h; at 17.2 µM (top of the series) unless noted. The method in brief: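 Jurkat cells carrying an NFAT-driven β-lactamase reporter and co-transfected muscarinic M1 receptor were treated with compound plus carbachol (1 uM final, an EC50 level) for 5 h at 37 °C. CCF4 loading followed for 1 h at RT; 460/530 nm ratio gave %activity.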

The nature of experiment [4]: Stat Signaling Pathway (AID 446; active means well fitted curve in either direction with a large enough effect, not every such curve was filed as active;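 further: ME-180 cervical cancer cells given 40 pM IL-6 alongside compound; SIE-controlled beta-lactamase reporter measured as 460/530 nm FRET emission ratio; on the % scale 0 is the no-effect control and ±100 the full control effect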). In short, it runs like this:
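Reporter line: ME-180 cervical carcinoma, SIE-beta-lactamase. Treatment: compound with 40 pM IL-6, 5 hrs, 37 C, in low-serum OPTI-MEM with 10 mM HEPES pH 7.3. Detection: 460/530 nm fluorescence.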

Experiment [5] addresses Glucocorticoid receptor (Homo sapiens) (UniProt P04150). The experiment in a line: GR-GFP Redistribution (AID 450;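 active means compounds whose dose series gives a full or clear partial fitted curve of increased nuclear translocation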; further: potency means the concentration at half of the fitted maximal effect). The conditions noted are these: U2OS GR-GFP nuclear translocation, laser cytometry, 2 h.
Experiment [6] has the same target. The experiment is described as follows: GR-EFC Redistribution (AID 451; calls by dose curve; further: potency means the concentration at half of the fitted maximal effect). The settings on record: CHO-K1 GR-EFC translocation, beta-gal luminescence, 2 h. The method in brief: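 CHO-K1 cells stably expressing nuclear-localized β-gal enzyme acceptor and GR fused C-terminally to the enzyme donor fragment; ligand-driven nuclear translocation restores β-gal by complementation. Compounds titrated up to 46 uM final, 2 h at 37 °C; luminescence read.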

In experiment [7] the target is Mitogen-activated protein kinase 10 (Mus musculus) (UniProt Q61831). The experiment is described as follows: JNK3 AlphaScreen Assay (AID 530; active means well fitted curve in either direction with a large enough effect, not every such curve was filed as active;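 further: kinase came from lysate of stimulated human HepG2 cells; signal reports phosphorylation of biotinylated GST-cJun 1-79 at Ser73 with 10 µM ATP; on the % scale 0 is the no-effect control and ±100 the full control effect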). In short, it runs like this: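 JNK3 came from HepG2 lysates pre-activated with IL-1beta and TNF-alpha and phosphorylated biotinylated GST-cJun (1-79) at 10 uM ATP, pH 7.6, room temperature. Compounds were titrated. AlphaScreen signal used anti-phospho-cJun (Ser73) antibody.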
Background: In Alpha technology, singlet oxygen from a donor bead excites a nearby acceptor bead.

Experiment [8] has as its target 3',5'-cyclic-AMP phosphodiesterase 4B (Homo sapiens) (UniProt Q07343). The experiment is described as follows: qHTS Assay for Inhibitors of PDE-IV (AID 607; active means well fitted activation curve with a large enough effect in the main read-out, with a control signal flat, not every such curve was filed as active; further: % of control where 0% means no effect). The method in brief: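 Cell-based read-out of cAMP via a modified cyclic nucleotide-gated channel and membrane potential dye (535/590 nm) in HEK293 cells expressing PDE4 endogenously. Compounds tested up to 22.9 uM final; 100 uM RO 20-1724 reference.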

Experiment [9] in a line: qHTS Assay for Lipid Storage Modulators (AID 1519; calls by dose curve). The conditions noted are these: Drosophila S3 cells, BODIPY lipid droplet/cell ratio, laser cytometry, cells loaded with oleic acid; for activity change, negative = inhibition: at 25.7 µM (top of the series). The method in brief: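 Cells seeded at 5,000 per well were treated with compounds over a concentration series and loaded with oleic acid (400 uM, as added). Lipid droplet fluorescence (488 nm excitation, 500-530 nm channel) was read by laser-scanning cytometry and normalized to 20 uM Triacsin C.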
On the technique in general: qHTS replaces the single test concentration by a dilution series.

The target of experiment [10] is ATP-dependent 6-phosphofructokinase (Trypanosoma brucei brucei) (UniProt O15648). The experiment is described as follows: qHTS Assay to Find Inhibitors of T. brucei phosphofructokinase: hit validation (AID 492961). In short, it runs like this:
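Percent activity derived from corrected luminescence, normalized between 0x and 1x enzyme controls, then fitted to concentration-response curves. Conditions: 1.25 nM PFK, 0.1 mM ATP, 0.5 mM F6P, 45 min RT.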

Experiment [11] addresses Ubiquitin carboxyl-terminal hydrolase 1 (Homo sapiens) (UniProt O94782). The experiment is described as follows: Inhibitors of USP1/UAF1: Pilot qHTS (AID 504865).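 Further: rhodamine fluorescence freed from ubiquitin-rhodamine substrate followed over time; top concentration of the series differs between compounds; on the % scale 0 is the no-effect control and ±100 the full control effect; nearly all actives have a fitted effect of over 35% in size.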 The method in brief: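 Kinetic fluorescence assay: 1nM USP1/UAF1, 15 min compound preincubation, then 150nM Ub-Rho; 480/540 nm.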
Experiment [12] deals with Luciferin 4-monooxygenase (Photinus pyralis) (UniProt P08659). The experiment is described as follows: Biochemical firefly luciferase enzyme assay for NPC (AID 624030).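 Further: purified P. pyralis luciferase at 10 nM with luciferin and ATP substrate; 0% = DMSO and -100% = full luciferase inhibition by PTC124 control; nearly all actives have a fitted effect of over 70% in size.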 In short, it runs like this: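 Counter-screen for direct inhibition of the luciferase enzyme by approved-drug library compounds, run at 10 nM enzyme in 50 mM Tris acetate (final). Luminescence was read within 5 min of enzyme-buffer addition and normalized to PTC124 versus DMSO (0%).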

A short description of experiment [13]: qHTS profiling for inhibitors of Plasmodium falciparum proliferation (AID 504749).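 Further: 0% = DMSO vehicle and full inhibition = artemisinin control; nearly all actives have a fitted effect of over 60% in size.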 The conditions noted are these: P. falciparum in erythrocytes, SYBR Green DNA, 72 h, at 12.8 µM (top of the series). In short, it runs like this:
(§1)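 P. falciparum-infected erythrocytes (0.3% parasitemia, 2.5% hematocrit final) were exposed to compounds for 72 h at 37 C in 5% CO2, then lysed with SYBR Green buffer overnight at room temperature; parasite DNA fluorescence was normalized to artemisinin and DMSO controls.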

Experiment [14] deals with 3D7. Described as above. The settings on record: P. falciparum in erythrocytes, SYBR Green DNA, 72 h; series mostly up to 12.8 µM. The method in brief: as §1
For experiment [15], the system named is C2A. The description is as above. The conditions noted are these: P. falciparum in erythrocytes, SYBR Green DNA, 72 h; series mostly up to 12.8 µM. In short, it runs like this: as §1
Experiment [16] relates to CP217. The description is as above. The settings on record: P. falciparum in erythrocytes, SYBR Green DNA, 72 h; series mostly up to 12.8 µM. The method in brief: as §1
Experiment [17] deals with CP250. Described as above. The conditions noted are these: P. falciparum in erythrocytes, SYBR Green DNA, 72 h; series mostly up to 12.8 µM. The method in brief:
as §1

The subject of experiment [18] is FAB9. Described as above. The settings on record: P. falciparum in erythrocytes, SYBR Green DNA, 72 h; series mostly up to 12.8 µM. In short, it runs like this:
as §1

Experiment [19] has as its system JCK. Described as above. The conditions noted are these: P. falciparum in erythrocytes, SYBR Green DNA, 72 h; series mostly up to 12.8 µM. The method in brief: as §1
Experiment [20] deals with PC49. The experiment is described as above. The conditions noted are these: P. falciparum in erythrocytes, SYBR Green DNA, 72 h; series mostly up to 12.8 µM. The method in brief: as §1
Setting [21] is: measured here: cell count channel max response.
Setting [22] is: measured here: lipid channel max response.

Sequence of ATP-dependent 6-phosphofructokinase (Trypanosoma brucei brucei) (O15648 whole entry, looked up): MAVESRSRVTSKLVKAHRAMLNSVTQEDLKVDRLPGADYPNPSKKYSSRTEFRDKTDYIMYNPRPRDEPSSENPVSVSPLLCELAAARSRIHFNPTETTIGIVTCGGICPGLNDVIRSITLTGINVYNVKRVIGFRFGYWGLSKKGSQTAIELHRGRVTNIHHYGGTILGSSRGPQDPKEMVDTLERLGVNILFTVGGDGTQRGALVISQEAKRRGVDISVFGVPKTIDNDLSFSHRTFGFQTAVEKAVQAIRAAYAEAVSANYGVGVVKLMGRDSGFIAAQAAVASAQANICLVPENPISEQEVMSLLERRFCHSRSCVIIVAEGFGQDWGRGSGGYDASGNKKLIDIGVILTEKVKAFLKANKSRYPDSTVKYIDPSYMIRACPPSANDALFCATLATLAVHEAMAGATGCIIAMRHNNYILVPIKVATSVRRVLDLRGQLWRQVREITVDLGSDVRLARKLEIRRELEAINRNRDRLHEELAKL
Sequence of Glucocorticoid receptor (Homo sapiens) (P04150 whole entry, looked up, the tested form may be a part): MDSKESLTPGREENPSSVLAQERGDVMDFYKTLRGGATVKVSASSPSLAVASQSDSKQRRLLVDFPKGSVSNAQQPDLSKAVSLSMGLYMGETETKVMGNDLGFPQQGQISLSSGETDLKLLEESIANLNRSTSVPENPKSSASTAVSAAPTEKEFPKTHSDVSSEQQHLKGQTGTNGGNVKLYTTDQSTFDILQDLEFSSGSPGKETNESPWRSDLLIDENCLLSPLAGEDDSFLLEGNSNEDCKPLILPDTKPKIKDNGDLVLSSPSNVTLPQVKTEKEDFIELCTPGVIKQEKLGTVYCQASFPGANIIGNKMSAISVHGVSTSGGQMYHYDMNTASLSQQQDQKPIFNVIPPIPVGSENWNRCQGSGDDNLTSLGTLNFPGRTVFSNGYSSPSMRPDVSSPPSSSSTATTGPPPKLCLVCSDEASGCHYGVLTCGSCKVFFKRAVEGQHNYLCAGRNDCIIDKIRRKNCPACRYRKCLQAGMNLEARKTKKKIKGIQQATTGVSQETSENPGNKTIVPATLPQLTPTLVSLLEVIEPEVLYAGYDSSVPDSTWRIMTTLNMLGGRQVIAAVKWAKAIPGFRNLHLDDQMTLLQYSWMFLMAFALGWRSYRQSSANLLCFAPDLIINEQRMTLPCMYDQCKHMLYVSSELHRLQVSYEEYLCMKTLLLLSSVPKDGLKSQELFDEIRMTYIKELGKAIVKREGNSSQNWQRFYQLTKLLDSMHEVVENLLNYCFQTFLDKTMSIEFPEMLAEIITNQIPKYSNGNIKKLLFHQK
Sequence of Ubiquitin carboxyl-terminal hydrolase 1 (Homo sapiens) (O94782 whole entry, looked up): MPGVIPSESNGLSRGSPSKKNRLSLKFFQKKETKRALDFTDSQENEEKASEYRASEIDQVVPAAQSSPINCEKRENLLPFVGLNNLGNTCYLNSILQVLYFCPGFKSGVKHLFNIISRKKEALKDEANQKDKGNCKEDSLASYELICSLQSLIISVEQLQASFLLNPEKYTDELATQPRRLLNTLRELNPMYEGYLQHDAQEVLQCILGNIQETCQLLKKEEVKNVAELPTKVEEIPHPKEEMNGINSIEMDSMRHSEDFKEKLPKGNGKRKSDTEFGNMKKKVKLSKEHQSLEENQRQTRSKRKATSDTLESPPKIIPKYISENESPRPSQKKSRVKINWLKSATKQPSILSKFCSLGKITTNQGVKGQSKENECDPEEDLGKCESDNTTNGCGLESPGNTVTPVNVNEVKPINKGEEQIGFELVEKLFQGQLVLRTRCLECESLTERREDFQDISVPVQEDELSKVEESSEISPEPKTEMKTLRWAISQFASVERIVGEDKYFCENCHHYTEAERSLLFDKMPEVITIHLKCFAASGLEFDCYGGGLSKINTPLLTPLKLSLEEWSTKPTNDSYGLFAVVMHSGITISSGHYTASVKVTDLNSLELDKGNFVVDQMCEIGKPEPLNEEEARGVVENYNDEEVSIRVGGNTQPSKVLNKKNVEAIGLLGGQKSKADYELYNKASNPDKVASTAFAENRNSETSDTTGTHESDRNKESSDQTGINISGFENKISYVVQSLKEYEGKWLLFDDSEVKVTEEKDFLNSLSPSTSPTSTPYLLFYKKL
Sequence of Cytochrome P450 1A2 (Homo sapiens) (P05177 whole entry, looked up): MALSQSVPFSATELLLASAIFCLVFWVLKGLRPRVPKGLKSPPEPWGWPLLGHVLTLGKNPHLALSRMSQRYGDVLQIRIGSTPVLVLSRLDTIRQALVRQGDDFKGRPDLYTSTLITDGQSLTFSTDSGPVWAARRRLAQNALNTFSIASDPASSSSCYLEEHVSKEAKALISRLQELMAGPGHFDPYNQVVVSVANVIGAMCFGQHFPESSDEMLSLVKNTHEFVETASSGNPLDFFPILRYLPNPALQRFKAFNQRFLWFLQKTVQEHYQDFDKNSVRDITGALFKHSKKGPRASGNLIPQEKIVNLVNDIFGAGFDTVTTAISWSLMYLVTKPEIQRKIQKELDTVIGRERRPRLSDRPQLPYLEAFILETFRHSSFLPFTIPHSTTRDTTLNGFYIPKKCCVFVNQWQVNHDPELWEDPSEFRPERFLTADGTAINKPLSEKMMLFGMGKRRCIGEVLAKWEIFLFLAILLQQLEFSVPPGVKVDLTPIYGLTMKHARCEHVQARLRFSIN
Sequence of Luciferin 4-monooxygenase (Photinus pyralis) (P08659 whole entry, looked up): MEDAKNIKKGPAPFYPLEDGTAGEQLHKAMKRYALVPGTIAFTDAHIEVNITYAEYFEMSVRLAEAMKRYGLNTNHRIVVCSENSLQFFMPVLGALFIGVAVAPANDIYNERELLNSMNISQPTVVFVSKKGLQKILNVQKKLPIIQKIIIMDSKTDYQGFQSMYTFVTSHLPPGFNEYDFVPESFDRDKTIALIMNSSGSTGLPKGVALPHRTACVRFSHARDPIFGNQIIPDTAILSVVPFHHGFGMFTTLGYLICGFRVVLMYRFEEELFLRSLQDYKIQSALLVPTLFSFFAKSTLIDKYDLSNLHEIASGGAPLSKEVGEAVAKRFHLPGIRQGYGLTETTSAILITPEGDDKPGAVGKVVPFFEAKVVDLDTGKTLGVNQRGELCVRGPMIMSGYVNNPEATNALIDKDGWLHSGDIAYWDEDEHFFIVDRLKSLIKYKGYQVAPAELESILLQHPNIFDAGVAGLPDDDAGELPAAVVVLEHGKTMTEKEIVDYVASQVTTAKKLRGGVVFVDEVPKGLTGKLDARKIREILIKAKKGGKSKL
Sequence of 3',5'-cyclic-AMP phosphodiesterase 4B (Homo sapiens) (Q07343 whole entry, looked up): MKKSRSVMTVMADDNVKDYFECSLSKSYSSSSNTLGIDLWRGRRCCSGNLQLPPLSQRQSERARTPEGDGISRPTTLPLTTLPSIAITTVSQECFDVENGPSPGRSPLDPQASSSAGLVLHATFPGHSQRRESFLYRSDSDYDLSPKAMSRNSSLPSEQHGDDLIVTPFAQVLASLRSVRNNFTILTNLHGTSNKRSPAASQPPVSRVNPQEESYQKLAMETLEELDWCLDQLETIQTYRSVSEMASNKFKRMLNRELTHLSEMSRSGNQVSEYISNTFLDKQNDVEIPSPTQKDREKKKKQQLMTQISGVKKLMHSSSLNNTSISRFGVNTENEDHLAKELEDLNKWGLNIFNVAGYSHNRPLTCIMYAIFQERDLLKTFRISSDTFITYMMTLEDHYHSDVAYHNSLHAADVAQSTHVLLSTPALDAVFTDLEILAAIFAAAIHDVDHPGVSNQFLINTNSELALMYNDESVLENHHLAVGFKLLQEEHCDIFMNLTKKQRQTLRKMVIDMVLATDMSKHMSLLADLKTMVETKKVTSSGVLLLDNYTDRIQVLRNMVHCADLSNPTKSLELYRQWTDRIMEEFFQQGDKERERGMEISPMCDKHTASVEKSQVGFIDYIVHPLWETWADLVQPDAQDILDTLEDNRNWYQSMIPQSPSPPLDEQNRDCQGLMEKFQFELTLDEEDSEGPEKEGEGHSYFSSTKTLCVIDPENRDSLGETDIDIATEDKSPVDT

As for `COc1ccc(C[C@@](C)(N)C(=O)O)cc1OC`, the molecule was classed as inactive in experiment [1], in experiment [4], in experiment [8] and in experiment [10]. The Potency result in [2], in [7], in experiment [11], in experiment [12], in experiment [14] and in [15] was “inactive” in each case. Also, the Potency entry in experiment [16], in experiment [17], in experiment [18], in experiment [19] and in experiment [20] was “inactive” each time. Moreover, the results for the activity change, negative = inhibition in [3] and in experiment [9] were -8.96% (inactive) and -2.09% (inactive), respectively. Moreover, the Potency in experiment [5] and in experiment [6] was > 20.6 µM (inactive) in each case. In addition, the max response in [9] (setting [21]) is -10.3%; in experiment [9] (setting [22]) it was -12.4%. Further, the values for the activity, negative = inhibition in [13] (parasite line A) and in [13] (parasite line B) were 3.21% (inactive) and -23.5% (inactive), respectively.
Turning to `CC1(C)O[C@@H]2C[C@H]3[C@H]4C[C@H](F)C5=CC(=O)CC[C@]5(C)[C@@H]4[C@H](O)C[C@]3(C)[C@]2(C(=O)CO)O1`, the molecule was classed as inactive in experiment [1], in experiment [4], in experiment [8] and in experiment [10]. The Potency entry in [2], in [7], in [11], in experiment [12], in experiment [14] and in [15] was “inactive” each time. Also, the Potency result in [16], in experiment [17], in experiment [18], in experiment [19] and in experiment [20] was “inactive” in each case. Further, the activity change, negative = inhibition in [3] is -4.77% (inactive); in experiment [9], -1.62% (inactive). The Potency was 0.00126 µM (active) in experiment [5] and 0.0188 µM (active) in [6]. The max response in experiment [9] (setting [21]) was -9.46%; in [9] (setting [22]), -9.41%. The activity, negative = inhibition in [13] (parasite line A) is -10.9% (inactive); in experiment [13] (parasite line B) it was -1.91% (inactive).
On to `CNC[C@H](O)c1ccc(OC(=O)C(C)(C)C)c(OC(=O)C(C)(C)C)c1`, for which the molecule was classed as inactive in experiment [1], in experiment [4], in experiment [8] and in experiment [10]. Besides, the Potency result in experiment [2], in experiment [7], in [12], in experiment [14], in [15] and in experiment [16] was “inactive” each time. Further, the Potency result in experiment [17], in [18], in experiment [19] and in [20] was “inactive” in each case. Also, the activity change, negative = inhibition in experiment [3] is 1.95% (inactive); in experiment [9], 0.431% (inactive). Moreover, the Potency in experiment [5] and in [6] was > 20.6 µM (inactive) each time. Also, the max response in [9] (setting [21]) is 14.1%; in experiment [9] (setting [22]), 16.1%. For the same molecule, the activity, negative = inhibition in [13] (parasite line A) was -7.03% (inactive).
Regarding `Cc1onc(-c2c(Cl)cccc2Cl)c1C(=O)N[C@H]1C(=O)N2[C@H]1SC(C)(C)[C@H]2C(=O)O`, the call in experiment [1], in [4] and in experiment [8] was inactive. The Potency entry in experiment [2], in [7] and in experiment [11] was “inactive” each time. Further, the activity change, negative = inhibition in [3] was -5.49% (inactive); in experiment [9], -2.5% (inactive). The Potency in experiment [5] and in experiment [6] was > 20.6 µM (inactive) throughout. Further, the max response in [9] (setting [21]) is -2.7%; in experiment [9] (setting [22]), -4.28%.
`O=c1[nH]c(=O)n([C@@H]2C[C@H](O)[C@H](CO)O2)cc1C(F)(F)F`: the molecule was called inactive in experiment [1] and in [4]. Besides, the Potency result in [2], in experiment [7] and in experiment [11] was “inactive” throughout. The activity change, negative = inhibition in experiment [3] was 1.4% (inactive); in [9], -0.507% (inactive). Further, the Potency in experiment [5] and in experiment [6] was > 20.6 µM (inactive) each time. Also, the max response in experiment [9] (setting [21]) was -7.04%; in experiment [9] (setting [22]) it was -7.97%.
